Test systems include SR leukemia; RPMI-8226 leukemia; OVCAR-8 ovarian; OVCAR-5 ovarian; SK-OV-3 ovarian; IGROV1 ovarian; OVCAR-3 ovarian; HS 578T breast; NCI/ADR-RES ovarian; T-47D breast; BT-549 breast; MDA-MB-435 melanoma; SW-620 colon; MCF7 breast; HCT-116 colon; HCC-2998 colon; KM12 colon.
Holding throughout (assay): NCI-60 one-dose screen, 48 h (100 = growth as untreated, 0 = no growth, -100 = all killed)
Settings in all cases: 10 µM unless noted

About 83,000 compounds went through this panel and 20% of them were active in at least one assay; those are over-represented in the sample as a whole.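 Note: values are percent growth. 100 is the growth of untreated cells, values between 100 and 0 indicate rising inhibition; between -100 and 0 indicates cell death.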 Values without a mark were called inactive. Calls of active or inactive are those of the source. Rule for the calls: active = growth percent below 10; inactive = the rest.

Turning to `N=C(N)c1ccc(-c2ccc(-c3ccccc3)o2)o1`, the growth with SR leukemia was -15% (active); with RPMI-8226 leukemia, 9.58% (active); with OVCAR-8 ovarian, 34.4%; with OVCAR-5 ovarian it was 72.8%; in the assay on SK-OV-3 ovarian, 45.9%; in the assay on IGROV1 ovarian it was 45.3%. Besides, the growth in the assay on OVCAR-3 ovarian is 17%; in the assay on HS 578T breast, 45.6%; in the assay with NCI/ADR-RES ovarian, 36.3%; in the assay with T-47D breast, 32.8%; with BT-549 breast, 64.6%; in the assay on MDA-MB-435 melanoma it was -32.9% (active). Also, the growth in the assay on SW-620 colon is 1.14% (active); with MCF7 breast, 20.6%; in the assay with HCT-116 colon it was 19.4%; in the assay with HCC-2998 colon, 46.9%; in the assay with KM12 colon it was 16.6%.

For the compound `COc1ccc2cc(C(=O)N3CCC([C@@H](C)C(=O)NCc4ccc5c(c4)OCO5)CC3)[nH]c2c1`, the growth with SR leukemia is 62.6% [50 µM]; in the assay on RPMI-8226 leukemia, 47.1% [50 µM]; in the assay with OVCAR-8 ovarian, 16.3% [50 µM]; with OVCAR-5 ovarian, 73.1% [50 µM]; with SK-OV-3 ovarian, 1.39% [50 µM] (active); in the assay on IGROV1 ovarian, 41.6% [50 µM]. For the same compound, the growth in the assay with OVCAR-3 ovarian is 8.71% [50 µM] (active); with HS 578T breast, 22.9% [50 µM]; in the assay on NCI/ADR-RES ovarian it was 38.3% [50 µM]; in the assay on T-47D breast, 17.3% [50 µM]; with BT-549 breast, 16% [50 µM]; in the assay with MDA-MB-435 melanoma, 65.9% [50 µM]. Besides, the growth in the assay on SW-620 colon was 103% [50 µM]; with MCF7 breast it was 46.8% [50 µM]; in the assay on HCT-116 colon, 33.6% [50 µM]; with KM12 colon, 79.1% [50 µM].

Consider `C#CCOc1cccc(Nc2ncnc3cc(NC(=O)CCl)ccc23)c1`, for which the growth is -47.7% (active) in the assay on SR leukemia; -43.9% (active) with RPMI-8226 leukemia; -30.2% (active) with OVCAR-8 ovarian; -73% (active) in the assay with OVCAR-5 ovarian; -55.8% (active) in the assay with SK-OV-3 ovarian; -64.6% (active) in the assay with IGROV1 ovarian. In addition, the growth was -76.7% (active) in the assay with OVCAR-3 ovarian; -1.12% (active) in the assay on HS 578T breast; -48.9% (active) in the assay on T-47D breast; -55.4% (active) in the assay on BT-549 breast; -75.2% (active) with MDA-MB-435 melanoma; -49.7% (active) in the assay on SW-620 colon. Besides, the values for the growth with MCF7 breast, with HCC-2998 colon and in the assay with KM12 colon were -15.9% (active), -67.2% (active) and -69.5% (active), respectively.

In the case of `COc1cc(/C=C/C(=O)N2CCN(C(=O)c3cc(OC)c(OC)c(OC)c3)CC2)ccc1OCCCOc1cc2c(cc1OC)C(=O)N1CCC[C@H]1C=N2`, the growth in the assay on SR leukemia is -15.4% (active); in the assay with RPMI-8226 leukemia, 15.2%; with OVCAR-8 ovarian, 14.1%; with OVCAR-5 ovarian it was 8.34% (active); in the assay with SK-OV-3 ovarian, 20.3%; with IGROV1 ovarian it was -57.9% (active). The growth is -11.9% (active) with OVCAR-3 ovarian; -2.23% (active) in the assay with HS 578T breast; 78.6% with NCI/ADR-RES ovarian; 7.16% (active) in the assay with T-47D breast; -55.9% (active) with BT-549 breast; -66.4% (active) in the assay with MDA-MB-435 melanoma. The growth was 4.48% (active) with SW-620 colon; 7.86% (active) in the assay on MCF7 breast; 7.83% (active) with HCT-116 colon; -39% (active) in the assay with HCC-2998 colon; -19.5% (active) in the assay with KM12 colon.

Consider `CC(C)(C)c1ccc(C(=O)N/N=C/c2ccc(O)cc2O)cc1`, for which the growth was 19.8% in the assay with SR leukemia; 28.6% with RPMI-8226 leukemia; 17.4% in the assay on OVCAR-8 ovarian; 34.4% with OVCAR-5 ovarian; 23.2% in the assay with SK-OV-3 ovarian; 20% in the assay with IGROV1 ovarian. Moreover, the growth in the assay on OVCAR-3 ovarian was 12.1%; with HS 578T breast, 38.1%; in the assay with NCI/ADR-RES ovarian it was 5.92% (active); in the assay with T-47D breast it was 33.1%; in the assay with BT-549 breast, 32%; in the assay on MDA-MB-435 melanoma it was 34.3%. The growth was 30% in the assay on SW-620 colon, 8.44% (active) in the assay with MCF7 breast, 19.4% with HCC-2998 colon and 12.5% with KM12 colon.

As for `COc1cc2c3c(c4c5ccccc5[nH]c4c2c(OC)c1OC)C(=O)N(CCN1CCCCC1)C3=O`, the growth in the assay on SR leukemia was 21.6%; with RPMI-8226 leukemia it was -12% (active); in the assay with OVCAR-8 ovarian it was -35.5% (active); with OVCAR-5 ovarian it was 52.4%; with SK-OV-3 ovarian it was 54.7%; in the assay on IGROV1 ovarian, -68.8% (active). Further, the growth is -20.7% (active) with OVCAR-3 ovarian; 52.2% in the assay with HS 578T breast; 24.6% with NCI/ADR-RES ovarian; 59.5% with T-47D breast; 96.6% in the assay with BT-549 breast; 33.7% in the assay with MDA-MB-435 melanoma. Further, the growth was -66.4% (active) with SW-620 colon; -56.3% (active) with MCF7 breast; -85.6% (active) with HCT-116 colon; 22.3% with HCC-2998 colon; -20% (active) in the assay with KM12 colon.

For the compound `O=C(/C=C/C12c3ccccc3C(c3ccccc31)C1C(=O)NC(=O)C12)c1ccc(I)cc1` (centres undefined), the growth is 25.2% in the assay on SR leukemia; 3.09% (active) with RPMI-8226 leukemia; 35.6% in the assay with OVCAR-8 ovarian; 73.4% in the assay with OVCAR-5 ovarian; 83% with SK-OV-3 ovarian; 55.6% in the assay with IGROV1 ovarian. For the same compound, the growth in the assay with OVCAR-3 ovarian is 9.43% (active); in the assay on HS 578T breast, 49.1%; with NCI/ADR-RES ovarian it was 50.9%; in the assay on T-47D breast, 38.9%; with BT-549 breast, 46.1%; in the assay with MDA-MB-435 melanoma, 31.2%. Also, the growth was 25% in the assay with SW-620 colon; 16.5% in the assay with MCF7 breast; 35.8% in the assay with HCT-116 colon; 100% in the assay on HCC-2998 colon; 57.8% with KM12 colon.

Turning to `COC12C=C/C(=C(/C(=O)OCCSc3ccnn3C)C(=O)CCCCCCCCC3(OC)C=C/C(=C(/C(=O)OCCSc4ccnn4C)C(=O)CCCCCCCC1)O3)O2`, the growth with SR leukemia is -7.77% (active); with RPMI-8226 leukemia, -8.92% (active); in the assay on OVCAR-8 ovarian, 17.3%; in the assay on OVCAR-5 ovarian it was 37%; in the assay on SK-OV-3 ovarian it was 75.1%; in the assay with IGROV1 ovarian, -3.71% (active). For the same compound, the growth with OVCAR-3 ovarian was 5.79% (active); in the assay with HS 578T breast it was 39.4%; in the assay with NCI/ADR-RES ovarian, 25.2%; in the assay with T-47D breast, 33.2%; with BT-549 breast, -22.7% (active); in the assay with MDA-MB-435 melanoma, -3.93% (active). Moreover, the growth in the assay on SW-620 colon is 18.5%; with MCF7 breast it was 14.7%; in the assay with HCT-116 colon, -38.5% (active); in the assay on HCC-2998 colon, -86.1% (active); with KM12 colon it was -57.6% (active).

`COc1ccc(/C=C(/C(=O)N2CCNCC2)c2cc(OC)c(OC)c(OC)c2)cc1O`: the growth in the assay on SR leukemia is 3.13% (active); with RPMI-8226 leukemia, 9.6% (active); in the assay on OVCAR-8 ovarian, 52.1%; in the assay on OVCAR-5 ovarian, 86.3%; with SK-OV-3 ovarian it was 10.1%; in the assay on IGROV1 ovarian, 60.2%. Also, the growth in the assay with OVCAR-3 ovarian is 10.5%; in the assay on HS 578T breast, 26.7%; in the assay on NCI/ADR-RES ovarian it was 105%; with T-47D breast, 31.6%; with BT-549 breast, 58.5%; in the assay with MDA-MB-435 melanoma it was -45% (active). Moreover, the growth was 35.1% with SW-620 colon; 23% with MCF7 breast; 19.8% with HCT-116 colon; 78.4% with HCC-2998 colon; 21.3% in the assay with KM12 colon.

Source of the values: PubChem BioAssay (NCI).
